In ChEMBL document CHEMBL4513216, “Probing the Open Global Health Chemical Diversity Library for Multistage-Active Starting Points for Next-Generation Antimalarials” (ACS Infect Dis, 2020):
The campaign covered roughly 69,000 compounds. About 8,600 (12%) showed an effect of 50% or more. The entries come from a sample that favours strong results as a whole.

Tested on: Plasmodium berghei
Experiment: Screen against P. berghei liver stage (PbLuc), transformed with Luciferase, at 10uM
Type: functional, HepG2
Conditions: tested at 10 uM

Compound | INHIBITION
Cc1cnn(CC2CCCN2C(=O)c2cccc3[nH]ncc23)c1 (centres undefined) | 24.5%
Cn1ccnc1C(=O)N1CCC2(CCN2c2ncccn2)C1 (centres undefined) | 71.3%
Cn1nccc1NC(=O)Cn1ccc(-c2ccc3c(c2)OCO3)n1 | 43.4%
COCCN(Cc1sccc1C)C(=O)COc1cccnc1 | -32.6%
Cc1cc(NC(=O)Cn2ncc(SCC(N)=O)c(Cl)c2=O)ccc1Br | 49.7%
Cc1n[nH]cc1C(=O)N1CCCC(c2cccc(-n3ccnc3)n2)C1 (centres undefined) | -13.7%
O=C(C1CCOCC1)N1C[C@@H]2C[C@@H](c3nc(C4CC4)cs3)O[C@@H]2C1 | 31.8%
CC(=O)N[C@@H]1Cc2ccccc2[C@H]1Nc1nnc(C2CC2)o1 | 52.6%
Cn1nc(C(=O)N2CCC(Oc3ccc(C#N)cn3)CC2)ccc1=O | 25.8%
Cc1cnc(N2C(=O)CSC2c2ccc(N(C)C)cc2)s1 (centres undefined) | 39.9%
CCOCCC1(CNC(=O)c2ccc(C)nc2)CCCC1 | -30.6%
CS(=O)(=O)c1ccc(NCc2ccc(F)cc2)cn1 | -32.7%
CN(CCOc1cccc(F)c1)CC(=O)Nc1ccncc1 | 21.55%
Cc1cc(C)n(C2CN(CC(=O)N(C)Cc3ccsc3)C2)n1 | 75.7%
Cc1ccnc(OC[C@@]23CCO[C@@H]2CCN(c2ncccn2)C3)n1 | 23.3%
COc1ccc(C(=O)NCCCOC(C)c2ccccc2)c(OC)c1 (centres undefined) | 84.4%
COc1ccc(Oc2cccc(C#N)n2)cc1CN1CCCC1 | 25.4%
COCC(C)NS(=O)(=O)c1ccc(Br)cn1 (centres undefined) | 56%
CC(C)c1nccn1C1CCCN(C(=O)CCc2cscn2)C1 (centres undefined) | 62.1%
CCc1ccc(S(=O)(=O)Nc2ccn(CC(=O)OC)n2)cc1 | -74%
CCc1csc(C2CCCN(C(=O)c3cnn(CC)c3)C2)n1 (centres undefined) | -19.7%
CC(O)CN1CCN(Cc2coc(-c3ccccc3Cl)n2)CC1 (centres undefined) | -66.7%
Cc1oncc1C(=O)N1C[C@H](OCc2ccccn2)[C@H]2OCCC[C@H]21 | 15.4%
COc1ccc(-c2cc(N)ccn2)c(OC)c1OC | 61.5%
CCN(C)c1ncc2c(c1C(=O)O)CCN(C1CCOC1)C2 (centres undefined) | 33.4%
Cc1ccc(C(=O)N(C)CC(=O)NCC(F)(F)F)cn1 | 42%

Compound | INHIBITION
COc1ccccc1CC(=O)NC(C)c1nc2cccnc2n1C(C)C (centres undefined) | -29.8%
CNc1cc(C2CN(CC(=O)N(C)C)CCO2)nc(C)n1 (centres undefined) | 14.7%
O=C(c1ncn2c(C3CCN(CC4CC4)CC3)ccnc12)N1CCCC1 | 12.7%
CC(C)C1CN(S(C)(=O)=O)CCCN1Cc1ccc(F)cc1 (centres undefined) | 24.3%
CCn1c(-c2ccccc2)nn(CC(=O)NCCc2c[nH]cn2)c1=O | 31.4%
CCn1nc(C)c2c1cnn2CCNS(C)(=O)=O | 16.8%
CCN(CCCc1ccccc1)CC1(C)Cc2c(N)nc(N)nc2O1 (centres undefined) | 26.8%
Cc1n[nH]c(C2CN(C(=O)CCc3ccco3)CCO2)n1 (centres undefined) | -29.2%
O=C(c1ccc(Cl)cc1)N1CCCn2nnc(Cn3cccn3)c2C1 | 10.8%
CC(C)[C@H](N)C(=O)N1CCCC(C2=Nc3ccccc3S(=O)(=O)N2)C1 (some centres undefined) | 26.4%
C[C@H](C(=O)N1Cc2ccccc2CC2(CCCN2C)C1)c1ccccc1 (some centres undefined) | 51.6%
CC(=O)N(Cc1noc(C)n1)C1CCN(Cc2ccon2)C1 (centres undefined) | 65.5%
CCCc1cc(NC2CCc3nc(C)nn3C2)n2ncnc2n1 (centres undefined) | -2.23%
NS(=O)(=O)CCCC(=O)N1CCC2(CC1)c1ccccc1CC2O (centres undefined) | -38.8%
Cc1nc(C)n(CC2CCCN2CC(=O)NCCc2cccs2)n1 (centres undefined) | 43.6%
CN(C)S(=O)(=O)NC1CC(=O)N(c2ccccc2Cl)C1 (centres undefined) | 25.8%
CN(C)CCN1C(=O)CCC12CCCN(C(=O)c1cccnc1)CC2 (centres undefined) | -38.1%
Cc1ncsc1C(=O)NCCNC(=O)c1cccs1 | 10.2%
COc1cccc(-c2cccc(N3CCC(N[C@@H]4CCOC4)CC3)c2)c1 | 53.7%
O=C(CCc1ccsc1)N1CCC(N2CCNC2=O)CC1 | 19.5%
CCC(C)N(Cc1c[nH]c(C)n1)Cc1ccccc1Cl (centres undefined) | 41%
COc1cc(CN[C@@H]2COC[C@H]2Cc2cc(C)no2)cc(OC)c1 | 40%
CCOCC(=O)N1CCC(C)(c2nccs2)CC1 | 38.05%
CCCNc1ccc(C(=O)NCCc2cccc(Cl)c2)cn1 | 68.8%
CN1CCCC(CNS(=O)(=O)N2CCc3ccccc3C2)C1 (centres undefined) | 57.8%
CC(C)C1SCC(=O)Nc2c1c(O)nn2C1CCCCC1 (centres undefined) | 74.4%

Compound | INHIBITION
CC(C)CN(c1cn[nH]c1)S(=O)(=O)c1cccc(C#N)c1 | 10.8%
CC(C)N(C)Cc1n[nH]c2c1CCN(C(=O)c1cc[nH]n1)C2 | 8.03%
COCCCN1C(=O)CC[C@H]2CN(Cc3ncc[nH]3)CC[C@H]21 | 38.8%
Cc1cccc2c1nc1n2[C@@H](CNC2CCCCC2)COC1 | 51%
CCCc1n[nH]c(C2CN(CCc3cccs3)CCO2)n1 (centres undefined) | -23.9%
CCCNC(=O)NC(=O)CN1CCN(Cc2nccn2CC)CC1 | 5.308%
COCc1nc(C(=O)N2CCCC2c2cc(C)on2)cs1 (centres undefined) | 0.914%
CC(NC(=O)Cn1ccc(=O)n(C)c1=O)c1cc(F)ccc1F (centres undefined) | -35.7%
CCn1nc(C)c2c1cnn2CCNS(=O)(=O)c1ccccc1 | -22.2%
Cn1cc(C(=O)NCc2cncc3c2CCN(S(C)(=O)=O)C3)cn1 | 38.5%
O=C(Cn1c(=O)oc2ccccc21)NCC1(O)CCc2ccccc21 (centres undefined) | -27.3%
CCCc1nc(CNCC2CCCN2c2cccnn2)no1 (centres undefined) | 59%
Cc1ccccc1OC1CCN(CC(=O)Nc2ccn(C)n2)CC1 | 15.1%
COc1cccc(-c2cc(NCc3cscn3)n(C)n2)c1 | -40.5%
NC(=O)c1ccc(NC(=O)c2ccncc2F)cn1 | 9%
Cc1nn(C)cc1CN1CCc2nc3sccc3c(=O)n2CC1 | 30.5%
OC(CNCCn1cccn1)c1ccc(Br)cc1 (centres undefined) | 25.6%
Cc1ccc2c(c1)OC1(NC2=O)C(=O)N(C)c2ccccc21 (centres undefined) | 31.6%
CN(C)c1nccc(-c2cnc(N(C)C)[nH]c2=O)n1 | 13%
CC1CCCN(C(=O)c2occc2COc2cccc(C#N)c2)C1 (centres undefined) | 35.1%
CC(Cn1ccnc1)NC(=O)N1CCN(Cc2cccs2)CC1 (centres undefined) | 49.1%
COc1ccccc1OCc1cc(C(=O)N2C[C@@H](C)O[C@@H](C)C2)n[nH]1 | -16%
CCN(CC)S(=O)(=O)N1C[C@@H](c2ccccc2)[C@H]2[C@H]1CCCCCN2C | 51.7%
COCc1cncc2c1CCN(Cc1ccccn1)C2 | -13.2%
Cc1nc2ccccc2nc1CN1CCn2nc(CCC(=O)O)cc2C1 | 36%
Cc1ccc(-c2cc(C(=O)NCCC3=CCCCC3)[nH]n2)o1 | 49.9%

Compound | INHIBITION
COc1cc2ccccc2cc1C(=O)N1CCCC(c2nncn2C)C1 (centres undefined) | -8.11%
O=C(c1ccccc1F)N1CC[C@@H]2CN(c3ncccn3)CCO[C@@H]2C1 | 69.5%
CC(C)N1CC[C@H]2[C@H](C[C@@H](Cn3cncn3)N2c2nccs2)C1 | 0.71%
CCc1nc(C2CCCN2CCCS(N)(=O)=O)no1 (centres undefined) | 31.9%
CN1CCN(C[C@@H]2OC[C@H]3CN(Cc4ccsc4)CC[C@H]32)CC1 | -13.3%
Cc1c(CNC2CCN(c3ccccc3OC(F)F)C2)cnn1C (centres undefined) | 5.64%
CCn1ncc2c1CCCC2NCc1cc(OC)cc(OC)c1 (centres undefined) | 37.9%
O=C(C[S+]([O-])Cc1ccccc1F)N1CCc2sccc2C1 (centres undefined) | -13.9%
CC(Cn1cccn1)NC(=O)NCc1ccnc(OC2CCCC2)c1 (centres undefined) | 23.5%
CNC(=O)c1cc2c(nc1NCC1CC1)CCN(S(C)(=O)=O)CC2 | -8.94%
CC(C)c1ccc(OCCNC(=O)N2CCS(=O)(=O)CC2)cc1 | -12.21%
O=C(CN1CCCC1)Nc1c2c(cc3c1CCC3)CCC2 | -3.47%
Cc1cc(C(=O)Nc2cccn(Cc3ccccc3)c2=O)no1 | -85.8%
COc1ncccc1C1CC(=O)Nc2cc(NS(C)(=O)=O)ccc21 (centres undefined) | 10.1%
CCOCCCNC(=O)NCc1c(C)nn(C)c1C | 52.5%
Cc1noc(CCCc2nc(C3CCOC3)no2)n1 (centres undefined) | 5.87%
CN1C[C@H]2CNC[C@@]2(C(=O)NC2CCN(c3ncccc3C#N)CC2)C1 | 36.6%
Cc1ccc(CN2CCOCC3(C2)CN(c2ccc(C)s2)C(=O)CO3)o1 (centres undefined) | 64.2%
NC(=O)CN1CC2(CCC1=O)CCN(Cc1ccc(F)cc1Cl)CC2 | 31.7%
Cc1cc2nc(C3CCCCC3)c(-c3ccnc(NCCO)n3)cn2n1 | 20.4%
Cn1cccc1C(=O)N[C@@H]1CN(CC2CC2)[C@@H]2COC[C@@H]21 | 0.547%
CN(Cc1ccco1)[C@@H]1CN(Cc2ccc(F)cc2)[C@@H]2CCCO[C@H]12 | 81.2%
Cc1cc(CN2C[C@@H](C)[C@@]3(CCN(C)C3=O)C2)oc1C | 65.9%
CN1N=C(C(=O)N2CCCC(n3cccn3)C2)CCC1=O (centres undefined) | 11.9%
CCC(NC(=O)C(C)(C)C)c1ccccc1C (centres undefined) | 32.9%
c1cnc(-c2nc(CN3CCCC3Cn3cncn3)cs2)nc1 (centres undefined) | 27.6%
